From PubChem
tim23-1 inh = growth inhibitors of tim23-1 mutant yeast, primary screen, luminescence, uHTS; 1.3% of 330,000 active; inhibition, % at 20 µM; S. cerevisiae tim23-1 growth, BacTiter-Glo luminescence, 24 h;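 active = growth inhibition of the mutant yeast at or above 50%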;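 note: temperature-sensitive mutant grown at 25 °C; plate controls were DMSO-treated mutant yeast for no effect and medium wells lacking yeast for full effect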
tim10-1 inh = growth inhibitors of tim10-1 mutant yeast, primary screen, luminescence, uHTS; S. cerevisiae tim10-1 ts strain growth, BacTiter-Glo, 24 h; inhibition, % at 20 µM; 2.2% of 330,000 active; AID 463190, 2010;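 active = inhibition of at least 40%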;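 note: mutant grown at 25 °C; 0% = DMSO wells with yeast and 100% = wells holding no yeast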
SKKanGAS inh = S. pyogenes SKKanGAS growth inhibitors in kanamycin, primary screen, streptokinase expression inhibitor project, SKKanGAS strain, BacTiter-Glo luminescence; 6 h; inhibition, % at 7.5 µM; 1.3% of 300,000 active; AID 1662, 2009;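 active = mean replicate score, as percent of positive control median, at least 50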;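 note: strain carries kanamycin resistance gene driven by streptokinase promoter and grows in 40 µg/ml kanamycin; loss of luminescence reflects streptokinase promoter inhibition or plain growth inhibition; 0% = median of DMSO wells and 100% = positive control at its reference dose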
TIM10 inh = growth inhibitors of isogenic TIM10 control yeast, primary screen, counter-screen for tim10-1 yeast inhibitor project, luminescence, uHTS. S. cerevisiae TIM10 strain growth, BacTiter-Glo luminescence, 24 h. inhibition, % at 10 µM. 1.4% of 330,000 active;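 active = inhibition of 40% or more at the single tested concentration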;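 note: wild-type TIM10 isogenic control strain grown at permissive 25 °C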
NALP3 yeast inh = NALP3 inflammasome inhibitors in reconstituted yeast, primary screen, luminescence, uHTS; Yeast reconstituted NLRP3/ASC/caspase-1, beta-gal luminescence, 24 h; inhibition, % at 10 µM; 0.39% of 330,000 active; AID 2825, 2010;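 active = inhibition of 50% or more; inactive = inhibition below 50%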;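 note: plate controls were induced DMSO wells for no effect and uninduced yeast grown without galactose for full effect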
tim10-1 conf = growth inhibitors of tim10-1 mutant yeast, confirmation, single concentration, luminescence, S. cerevisiae; shares compounds with tim10-1 inh; S. cerevisiae tim10-1 ts strain growth, BacTiter-Glo, 24 h; inhibition, % at 20 µM; 56% of 7,400 active;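 active = inhibition of yeast growth at or above a set limit in either of two repeat tests at 20 µM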;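 note: tim10-1 mutant grown at permissive 25 °C to find synthetic lethal compounds; 0% = DMSO yeast wells and 100% = medium wells without yeast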
tim10 confirm = growth inhibitors of wild-type TIM10 yeast, confirmation, counter-screen for tim10-1 synthetic lethality project, single concentration, luminescence, S. cerevisiae; inhibition, % at 10 µM; S. cerevisiae tim10 strain growth, BacTiter-Glo luminescence, 24 h; shares compounds with TIM10 inh; 63% of 4,600 active;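 active = inhibition of yeast growth at or above a set limit in either of two replicates at 10 µM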;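 note: this counterscreen used the strain with wild-type TIM10; 0% = yeast with DMSO and 100% = medium wells lacking yeast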
tim23-1 conf = tim23-1 mutant yeast growth inhibitors, confirmation, luminescence, single concentration. shares compounds with tim23-1 inh. S. cerevisiae tim23-1 growth, BacTiter-Glo luminescence, 24 h. inhibition, % at 20 µM. 83% of 4,400 active. AID 463218, 2010;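 active = inhibition above about 39% in either of two replicate wells at 20 µM, limit read from the data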;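 note: temperature-sensitive tim23-1 mutant grown at 25 °C; 0% = DMSO wells with yeast and 100% = medium wells without yeast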
* = called active by the depositor; · = not tested or not shown. This is a sample that favours compounds with a hit; in the whole collection about 4.6% have one here.

SMILES	tim23-1 inh	tim10-1 inh	SKKanGAS inh	TIM10 inh	NALP3 yeast inh	tim10-1 conf	tim10 confirm	tim23-1 conf
COc1ccc(C2c3c(oc4ccc(Cl)cc4c3=O)C(=O)N2CCN2CCOCC2)cc1 (centres undefined)	22	-4	-9	-7	19	·	·	·
COc1ccccc1NC(=O)/C(=C\c1cccnc1)NC(=O)c1ccc(C)cc1	18	13	0	0	19	·	·	·
S=C(Nc1ccc2c(c1)OCO2)N1CCN(Cc2ccco2)CC1	14	-8	-8	-13	16	·	·	·
CCOC(=O)c1csc(-c2snnc2C)n1	22	0	-6	13	-5	·	·	·
Cc1ccccc1C(=O)N(CC(=O)Nc1sc(C)c(C)c1C(N)=O)C1CCCC1	20	10	6	6	15	·	·	·
CCN(CC)CC(C)(C)COC(=O)c1oc2ccccc2c1C	-3	12	-1	-3	-6	·	·	·
Cc1ccc(C(=O)Nc2ncc(Cc3ccccc3)s2)o1	57*	53*	23	49*	19	50*	50*	54*
O=C(OCC(=O)C12CC3CC(CC(C3)C1)C2)c1ccc(O)cc1O	76*	53*	12	27	13	15	·	62*
O=C(Nc1cccc2ccccc12)N1CCN(c2ccccc2)CC1	3	-15	·	-11	23	·	·	·
CCn1cnc2cc(NCc3ccc(C)cc3)ccc21	6	-18	-2	4	-13	·	·	·
O=S(=O)(c1ccccc1)c1cnc2ccccc2c1	10	11	1	-3	46	·	·	·
CC1CCc2cc(F)cc3c(O)c(C(=O)NCc4ccco4)c(=O)n1c23 (centres undefined)	55*	30	19	49*	31	·	-4	51*
Cc1cc(C)n2nc(/C(C#N)=C/c3ccccn3)c(C#N)c2n1	52*	62*	4	51*	32	58*	52*	75*
O=S(=O)(Nc1ccc(F)cc1Cl)c1ccc(-c2cnc(C3CC3)o2)cc1	55*	53*	9	18	19	17	·	49*
C#CCOCCOCCOCCNc1nc(N2CCN(C(=O)CCCCCCCCCCNC(=O)[C@H](CO)n3cc(CCCSC)nn3)CC2)nc(N2CCN(C(=O)CCCCCCCCCCNC(=O)[C@@H]([C@H](C)O)n3cc(C)nn3)CC2)n1	21	8	·	0	29	·	·	·
Cc1ccc(C(OCC(O)CNC(C)c2ccccc2)c2ccccc2)cc1 (centres undefined)	54*	62*	7	59*	21	61*	52*	39*
CCCN(c1nc(C)cc(OC)n1)S(=O)(=O)c1ccccc1	51*	44*	4	34	-8	18	·	40*
O=Cc1c[nH]c2cccc(OCc3ccccc3)c12	54*	59*	·	9	19	30*	·	18
NC(=O)COc1ccc(C(=O)/C=C2/C(=O)Nc3ccccc32)cc1	30	34	4	35	18	·	·	·
O=c1cc(OCc2ccccc2)cc[nH]1	-3	-1	·	5	10	·	·	·
CC(=O)c1c(C)n(-c2ccccc2Br)c2ccc(O)cc12	-2	6	-2	10	11	·	·	·
O=C(Oc1c(Cl)cc(Cl)c2cccnc12)c1cccc([N+](=O)[O-])c1	63*	51*	88*	50*	44	28	-27	73*
Cc1c(C(=O)OCC(=O)N(C)c2ccccc2)oc2ccccc12	56*	49*	-1	36	25	44*	·	60*
O=C(CSc1ccc(Cl)cc1)NC1=NN(c2ccccc2)C(=O)C1	63*	48*	77*	11	19	17	·	-12
COc1cc(CN2CCN(C(=O)CC(C)C)CC2)c([N+](=O)[O-])cc1OC	10	8	-1	-5	9	·	·	·
SMILES	tim23-1 inh	tim10-1 inh	SKKanGAS inh	TIM10 inh	NALP3 yeast inh	tim10-1 conf	tim10 confirm	tim23-1 conf
O=C(Oc1cccc(C(=S)N2CCOCC2)c1)c1ccc([N+](=O)[O-])cc1[N+](=O)[O-]	78*	84*	1	84*	16	84*	90*	87*
Cc1ccc(OCc2n[nH]c(=S)n2-c2ccc(Cl)cc2)cc1	42	16	-6	22	14	·	·	·
Cc1ccc(-c2csc3ncnc(N4CCN(C(=O)c5ccco5)CC4)c23)cc1	51*	29	·	31	18	·	·	42*
Clc1ccc(/C=C/c2nc3ccccc3[nH]2)c(Cl)c1	62*	41*	43	50*	11	41*	32*	76*
CC(=O)Nc1ccc(S(=O)(=O)NCCC(=O)N2CCc3ccccc32)cc1	6	-3	-3	-6	11	·	·	·
CCOC(=O)c1ccc(NS(=O)(=O)c2ccc(Cl)nc2)cc1	13	4	5	16	15	·	·	·
O=C(NNC(=S)NC(=O)c1ccccc1[N+](=O)[O-])c1ccccc1O	6	22	0	7	17	·	·	·
N/C(Cc1ccc(Cl)cc1)=N\OC(=O)c1ccccc1	69*	53*	23	87*	43	17	1	44*
N#C/C(=C\c1cccnc1)C(=O)NC1CCCCC1	70*	58*	16	65*	4	41*	-18	70*
COc1c2ccc(OCC/C(C)=C/C(=O)C=C(C)C)cc2nc2occc12	24	2	·	-1	31	·	·	·
CCOC(=O)C1CCCN(C(=S)NC(=O)c2cc(Br)ccc2Cl)C1 (centres undefined)	55*	40*	·	37	20	28	·	44*
C/C(=N\NC(=S)Nc1cc(S(=O)(=O)N2CCOCC2)ccc1Cl)c1ccccc1F	61*	41*	-7	44*	31	37*	-9	42*
Cc1ccc(C(=O)OCC(=O)N(C)c2ccccc2)cc1C	53*	41*	4	33	17	38*	·	36
COc1ccc2nc(NC(=O)c3ccoc3C)sc2c1	55*	58*	66*	47*	35	59*	32*	61*
N/C(=N\OC(=O)c1ccccc1Cl)c1ccncc1	8	21	-3	14	9	·	·	·
Cn1ncc2c(O/N=C(\N)c3ccc(C(F)(F)F)cc3)ncnc21	79*	52*	1	74*	15	25	85*	52*
Cc1cc2cc(C=C(C#N)C#N)c(Cl)nc2cc1C	62*	55*	0	38	18	56*	·	66*
O=C1C=C(Nc2ccccc2)C(=O)c2ccccc21	13	19	12	14	39	·	·	·
